In PubChem BioAssay (NCI) one finds growth inhibition data, which are given here for 31 compounds.

The panel holds about 79,000 compounds, 15% with a hit somewhere; the sample as a whole holds those more often. A number with no mark means an inactive call. Activity calls are given as the source filed them. Rule as the data show it: active = growth inhibition above about 70%; inactive = the rest.

The nature of this assay: NCI Yeast Anticancer Drug Screen. Data for the wt2 strain (AID 169).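 Also: 0% = growth of vehicle-treated yeast cultures.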 The settings on record: S. cerevisiae wt2 strain growth inhibition; at 100.0 µM; hits give high values. The procedure, abridged:
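Growth of compound-treated yeast is measured and expressed as inhibition relative to vehicle-only controls.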
Consider `C/C(=N\NC(=S)SCc1ccccc1)c1ccccn1`, for which the growth inhibition was 92% (active).

With `CC[C@@]1(O)C(=O)OCc2c1cc1n(c2=O)Cc2cc3c(N)cccc3nc2-1`, the growth inhibition was -16%.

`CC(=O)OCCOCNC(=S)N/N=C(\C)c1cnccn1`: the growth inhibition was 74% (active).

In the case of `COc1ccc(C2c3cc4c(cc3OC(C)(O)C2C)OCO4)c(OC)c1` (stereo unspecified), the growth inhibition is 97% (active).

`COc1ccc(Br)c(C(=O)Sc2nnnn2-c2cccc(Cl)c2)c1`: the growth inhibition was 93% (active).

On to `O=C(NNc1ccnc2cc(Cl)ccc12)/C(=C\c1ccccc1Cl)NC(=O)c1ccccc1`, for which the growth inhibition was 31%.

As to `CSC(=S)Nc1cccc(C)n1`, the growth inhibition was 31%.

As for `O=C(/C=C\c1ccc(Cl)cc1Cl)c1cccs1`, the growth inhibition was 7%.

Consider `COc1ccc(-c2cn(-c3ccc(I)cc3)c3ncnc(N)c23)cc1`, for which the growth inhibition is -8%.

As for `CN(C)c1ccc(C(C#N)=C(C#N)C#N)cc1`, the growth inhibition was 7%.

On to `COc1cc(/C=C2\CCc3ccccc3C2=O)cc(OC)c1OC`, for which the growth inhibition was 79% (active).

As for `CC(C)/C(Cl)=N\OC(=O)Nc1cccc(Cl)c1`, the growth inhibition was 0%.

For `CC1(C)[C@@H]2CC[C@]1(C)[C@H](OC(=O)CSC#N)C2`, the growth inhibition is 97% (active).

Regarding `NNC(=O)CCc1ccc2ccc3ccccc3c2c1`, the growth inhibition was 32%.

With `C=CC(C)(O)CCC1C(=C)C(O)CC2C(C)(C)CCCC12C` (stereo unspecified), the growth inhibition is 69%.

Turning to `S=C(Nc1ccc(Cl)c(Cl)c1)SCc1ccc2c(c1)OCO2`, the growth inhibition was 97% (active).

On to `COc1cc(C2C3=C(COC3=O)Oc3cc4c(cc32)OCO4)ccc1O` (stereo unspecified), for which the growth inhibition was 42%.

Take `S=C(Nc1ccc(Cl)cc1)SC1CCCCC1`: the growth inhibition was 98% (active).

Consider `Nc1nc(-c2cccnc2)cc(-c2cc(-c3cccnc3)nc(N)n2)n1`, for which the growth inhibition was 0%.

As for `COC1=CC(=O)C2C(C1=O)C(c1ccc(Cl)cc1)[C@@H]2C` (stereo partly specified), the growth inhibition was 99% (active).

As to `O=[N+]([O-])c1cc(CCl)ccc1CCl`, the growth inhibition was 99% (active).

On to `COc1ccc(/C=C2\SC(=S)N(/C=C/c3nc4ccccc4[nH]c3=O)C2=O)cc1OC`, for which the growth inhibition is 94% (active).

In the case of `CCCN(CCC)CC(O)c1cc(-c2ccc(Cl)cc2)nc2c(C)c(Cl)ccc12` (stereo unspecified), the growth inhibition is 96% (active).

In the case of `O=C(Nc1ccccc1)OCCc1ccc(Cl)c(Cl)c1`, the growth inhibition was 8%.

For `CC(O)C(O)C(O)C(/C=N\Nc1ccccc1)=N/Nc1ccccc1` (stereo unspecified), the growth inhibition was 99% (active).

As for `C#CCCCc1ccccc1`, the growth inhibition is 14%.

As to `CC(=O)Cc1ccc[cH-]1.[Fe+2].c1cc[cH-]c1`, the growth inhibition is 32%.

For `Cc1cc(I)ccc1N`, the growth inhibition was 94% (active).

On to `CC(C)(CN1CCCCC1)C(=O)CC(SCCS(=O)(=O)O)c1ccc(Br)cc1` (stereo unspecified), for which the growth inhibition was 46%.

For the compound `C[Si](C)(C)CNC(=O)OCc1ccccc1`, the growth inhibition was 3%.

Turning to `CC(C(=O)N1C(=O)N(C(=O)[C@H](C)C(O)c2ccccc2)[C@H](c2ccccc2)[C@H]1c1ccccc1)[C@@H](O)c1ccccc1` (stereo partly specified), the growth inhibition was 62%.
